Results filed as inconclusive are left out. Calls of active or inactive are those of the source. Calls come from the whole dose curve; as a rule, active = well fitted inhibition curve with a large enough effect; inconclusive = small, poorly fitted or top-dose-only effect; inactive = flat fitted curve, though single readings scatter.
Key:
Experiment in all cases: qHTS profiling for inhibitors of Plasmodium falciparum proliferation (AID 504749); note: nearly all actives have a fitted effect of over 60% in size
Conditions in all cases: P. falciparum in erythrocytes, SYBR Green DNA, 72 h; series mostly up to 28.7 µM
CP192 = system: CP192
Outline: (§1)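 Parasite proliferation within erythrocytes, 72 h exposure. Endpoint: SYBR Green I fluorescence after overnight lysis at room temperature. Controls: 0.29 uM artemisinin, DMSO.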

CP194 = system: CP194
Outline: as §1

CP201 = system: CP201
Outline: as §1

CP203 = system: CP203
Outline: as §1

CP211 = system: CP211
Outline: as §1

CP215 = system: CP215
Outline: as §1

CP217 = system: CP217
Outline: as §1

CP237 = system: CP237
Outline: as §1

CP238 = system: CP238
Outline: as §1

CP247 = system: CP247
Outline: as §1

CP250 = system: CP250
Outline: as §1

CP252 = system: CP252
Outline: as §1

CP256 = system: CP256
Outline: as §1

CP260 = system: CP260
Outline: as §1

CP262 = system: CP262
Outline: as §1

CP265 = system: CP265
Outline: as §1

CP266 = system: CP266
Outline: as §1

CP268 = system: CP268
Outline: as §1

CP269 = system: CP269
Outline: as §1

CP286 = system: CP286
Outline: as §1

Measured: Potency
Potency is the fitted concentration of half-maximal effect.

Cc1nnc(NS(=O)(=O)c2ccc(N)cc2)s1
inactive: CP192 | CP194 | CP201 | CP203 | CP211 | CP215 | CP217 | CP237 | CP238 | CP247 | CP250 | CP252 | CP256 | CP260 | CP262 | CP265 | CP266 | CP268 | CP269 | CP286

Cc1cccc(Nc2ccncc2S(=O)(=O)NC(=O)NC(C)C)c1
inactive: CP192 | CP194 | CP201 | CP203 | CP211 | CP215 | CP217 | CP237 | CP238 | CP247 | CP250 | CP252 | CP256 | CP260 | CP262 | CP265 | CP266 | CP268 | CP269 | CP286

N[C@@H](C(=O)N[C@@H]1C(=O)N2C(C(=O)O)=C(Cl)CS[C@H]12)c1ccccc1
inactive: CP192 | CP194 | CP201 | CP203 | CP211 | CP215 | CP217 | CP237 | CP238 | CP247 | CP250 | CP252 | CP256 | CP260 | CP262 | CP265 | CP266 | CP268 | CP269 | CP286

CC(C)OC(=O)C(C(=O)OC(C)C)=C1SC=CS1
inactive: CP192 | CP194 | CP201 | CP203 | CP211 | CP215 | CP217 | CP237 | CP238 | CP247 | CP250 | CP252 | CP256 | CP260 | CP262 | CP265 | CP266 | CP268 | CP269 | CP286

Nc1nc(N)c2nc(CNc3ccc(C(=O)NC(CCC(=O)O)C(=O)O)cc3)cnc2n1 (stereo unspecified)
inactive: CP192 | CP194 | CP201 | CP203 | CP211 | CP215 | CP217 | CP237 | CP238 | CP247 | CP250 | CP252 | CP256 | CP260 | CP262 | CP265 | CP266 | CP268 | CP269 | CP286

CNS(=O)(=O)Cc1ccc2[nH]cc(CCN(C)C)c2c1
inactive: CP192 | CP194 | CP201 | CP203 | CP211 | CP217 | CP237 | CP238 | CP247 | CP250 | CP252 | CP256 | CP260 | CP262 | CP265 | CP266 | CP268 | CP269 | CP286

NC(=O)c1cccnc1
inactive: CP192 | CP194 | CP201 | CP203 | CP211 | CP215 | CP217 | CP237 | CP238 | CP247 | CP250 | CP252 | CP256 | CP260 | CP262 | CP265 | CP268 | CP269 | CP286

CC(C)Cn1cnc2c(N)nc3ccccc3c21
inactive: CP192 | CP194 | CP201 | CP203 | CP211 | CP215 | CP217 | CP237 | CP238 | CP247 | CP250 | CP252 | CP256 | CP262 | CP265 | CP266 | CP268 | CP269 | CP286

CC(=O)Oc1ccccc1C(=O)Nc1ncc([N+](=O)[O-])s1
active: CP237 12.6 µM | CP260 8.91 µM | CP286 12.6 µM
inactive: CP192 | CP194 | CP201 | CP203 | CP211 | CP215 | CP217 | CP238 | CP247 | CP250 | CP252 | CP256 | CP262 | CP265 | CP266 | CP268 | CP269

COc1cc(NS(=O)(=O)c2ccc(N)cc2)nc(OC)n1
inactive: CP192 | CP194 | CP201 | CP203 | CP211 | CP215 | CP217 | CP237 | CP238 | CP247 | CP250 | CP252 | CP256 | CP260 | CP262 | CP265 | CP268 | CP269 | CP286

CC1=NN(c2ccccc2)C(=O)C1
inactive: CP192 | CP194 | CP201 | CP211 | CP215 | CP217 | CP237 | CP238 | CP247 | CP250 | CP252 | CP256 | CP260 | CP262 | CP265 | CP266 | CP268 | CP269 | CP286

O=NN(CCCl)C(=O)NC1CCCCC1
inactive: CP192 | CP194 | CP201 | CP203 | CP211 | CP215 | CP217 | CP237 | CP238 | CP247 | CP250 | CP252 | CP256 | CP260 | CP262 | CP265 | CP266 | CP268 | CP269 | CP286

CCOCC(O)COc1ccc(NC(=O)CC[S+](C)C)cc1 (stereo unspecified)
inactive: CP192 | CP194 | CP201 | CP203 | CP211 | CP215 | CP217 | CP237 | CP238 | CP247 | CP250 | CP252 | CP256 | CP260 | CP262 | CP265 | CP266 | CP268 | CP269 | CP286

CCn1cc(C(=O)O)c(=O)c2cc(F)c(N3CCNCC3)nc21
inactive: CP192 | CP194 | CP201 | CP203 | CP211 | CP215 | CP217 | CP238 | CP247 | CP250 | CP262 | CP265 | CP268 | CP286

COc1nc(N)nc2c1ncn2[C@@H]1O[C@H](CO)[C@@H](O)[C@@H]1O
inactive: CP192 | CP194 | CP201 | CP203 | CP211 | CP215 | CP217 | CP237 | CP238 | CP247 | CP250 | CP252 | CP256 | CP260 | CP262 | CP265 | CP266 | CP268 | CP269 | CP286

CN1CCN(c2c(F)cc3c(=O)c(C(=O)O)cn(CCF)c3c2F)CC1
inactive: CP192 | CP194 | CP201 | CP203 | CP211 | CP215 | CP217 | CP237 | CP238 | CP247 | CP250 | CP252 | CP256 | CP260 | CP262 | CP265 | CP266 | CP268 | CP269 | CP286

CCOC(=O)c1ccc(OC(=O)CCCCCN=C(N)N)cc1
inactive: CP192 | CP194 | CP201 | CP203 | CP211 | CP215 | CP217 | CP237 | CP238 | CP247 | CP250 | CP252 | CP256 | CP262 | CP266 | CP268 | CP269 | CP286

Cc1cccc(N(C)C(=S)Oc2ccc3ccccc3c2)c1
inactive: CP192 | CP194 | CP201 | CP203 | CP211 | CP215 | CP217 | CP237 | CP238 | CP247 | CP250 | CP252 | CP256 | CP260 | CP262 | CP265 | CP268 | CP269 | CP286

CCCc1cc(C(N)=S)ccn1
inactive: CP192 | CP194 | CP201 | CP203 | CP211 | CP215 | CP217 | CP237 | CP238 | CP247 | CP250 | CP252 | CP256 | CP260 | CP262 | CP265 | CP266 | CP268 | CP269 | CP286

NCCCC(O)(P(=O)(O)O)P(=O)(O)O
inactive: CP192 | CP194 | CP201 | CP203 | CP211 | CP215 | CP217 | CP237 | CP238 | CP247 | CP250 | CP252 | CP256 | CP260 | CP262 | CP265 | CP268 | CP269 | CP286

NC(=O)N1c2ccccc2CC(=O)c2ccccc21
inactive: CP192 | CP194 | CP201 | CP203 | CP211 | CP217 | CP237 | CP238 | CP247 | CP250 | CP252 | CP256 | CP260 | CP265 | CP266 | CP268 | CP269 | CP286

CCOC(=O)[C@H](CCc1ccccc1)N[C@H]1CS[C@H](c2cccs2)CN(CC(=O)O)C1=O
inactive: CP192 | CP194 | CP201 | CP203 | CP211 | CP215 | CP237 | CP238 | CP247 | CP250 | CP252 | CP256 | CP260 | CP262 | CP265 | CP266 | CP268 | CP269 | CP286

NC(N)=NC(N)=NCCc1ccccc1
inactive: CP192 | CP194 | CP201 | CP203 | CP211 | CP215 | CP217 | CP237 | CP238 | CP247 | CP250 | CP252 | CP256 | CP260 | CP262 | CP265 | CP266 | CP268 | CP269 | CP286

CC[C@H](C)C(=O)O[C@H]1C[C@@H](C)C=C2C=C[C@H](C)[C@H](CC[C@@H]3C[C@@H](O)CC(=O)O3)[C@H]21
inactive: CP192 | CP194 | CP201 | CP203 | CP211 | CP217 | CP237 | CP238 | CP247 | CP250 | CP252 | CP256 | CP260 | CP262 | CP265 | CP266 | CP268 | CP269 | CP286

COc1ccc(C(=O)CC(=O)c2ccc(C(C)(C)C)cc2)cc1
inactive: CP192 | CP194 | CP201 | CP203 | CP211 | CP217 | CP238 | CP247 | CP250 | CP252 | CP256 | CP262 | CP265 | CP266 | CP268 | CP269

S=P(N1CC1)(N1CC1)N1CC1
inactive: CP192 | CP194 | CP201 | CP211 | CP215 | CP217 | CP237 | CP238 | CP247 | CP250 | CP252 | CP256 | CP260 | CP262 | CP265 | CP266 | CP268 | CP269 | CP286

O=c1cc(O)c(Cl)c[nH]1
inactive: CP192 | CP194 | CP201 | CP203 | CP211 | CP215 | CP217 | CP237 | CP238 | CP247 | CP250 | CP252 | CP256 | CP260 | CP262 | CP265 | CP268 | CP269 | CP286

CCCc1nc(C)c2c(=O)[nH]c(-c3cc(S(=O)(=O)N4CCN(CC)CC4)ccc3OCC)nn12
inactive: CP192 | CP194 | CP201 | CP203 | CP211 | CP215 | CP217 | CP238 | CP247 | CP250 | CP252 | CP256 | CP262 | CP265 | CP268 | CP269
